Compounds with a hit are over-represented: about 11% of the library has one in this group of screens.
NS1 function inh – qHTS Assay for Inhibitors of Influenza NS1 Protein Function | Potency, µM (series often up to 46.1 µM), for inactives: at the top dose activity, positive = more growth | actives 0.4% (n = 270,000); calls by dose curve; note: actives are rising curves; nearly all actives have a fitted effect of over 50% in size
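A cell-based growth assay was used: compounds that relieve NS1-induced slow growth of budding yeast raise OD600. Assay medium was yeast nitrogen base with ammonium sulphate and -URA supplement, pH 6.0, with 2% galactose.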
Pf growth 48h – Primary qHTS for delayed death inhibitors of the malarial parasite plastid, 48 hour incubation; P. falciparum luciferase growth in erythrocytes, 48 h; Potency, µM (series often up to 28.7 µM), for the others: at the top dose activity change, negative = inhibition, usual class: inhibitors; actives 5.9% (n = 310,000); AID 504832, 2011; note: % is set by controls: 0 for no effect and ±100 for the full control effect
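First compound was added to culture medium, then infected red cells at 0.1% parasitemia and 2% hematocrit (final). After incubation at 37 C under 5% CO2, luciferase detection reagent was dispensed and light output recorded.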
Pf growth 96h – Primary qHTS for delayed death inhibitors of the malarial parasite plastid, 96 hour incubation | P. falciparum luciferase reporter growth, 96 h | Potency, µM (doses to about 28.7 µM), without a hit: at the highest dose activity change, negative = inhibition, hits mostly inhibitors | actives 6.9% (n = 320,000) | AID 504834, 2011; note: % is set by controls: 0 for no effect and ±100 for the full control effect
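Cell-based qHTS: luciferase-tagged P. falciparum in erythrocytes (2% hematocrit, 0.05% parasitemia final) incubated with compounds for 96 hours, 37 C, 5% CO2; luciferase detection reagent then added and luminescence measured.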
AMA1 RON2 block – qHTS for Inhibitors of AMA1-RON; Towards Development of Antimalarial Drug Lead: Primary Screen | Plasmodium falciparum AMA1 (3D7) - RON2 peptide interaction | AlphaScreen AMA1-biotinylated RON2 peptide binding | Potency, µM (highest dose often 58.2 µM), without a hit: top-dose activity change, negative = inhibition, hits mostly inhibitors | actives 0.2% (n = 360,000) | AID 720542, 2013;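 note: 0% = vehicle wells and -100% = peptide control; nearly all actives have a fitted effect of over 45% in size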
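AMA1 (3D7) with his tag at 25 nM final met compounds first, then biotinylated RON2 peptide at 25 nM; detection used donor plus acceptor beads, 10 µg/mL apiece, read by AlphaScreen after 30 min at room temperature.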
Sm TGR inh – qHTS Assay for the Inhibitors of Schistosoma Mansoni Peroxiredoxins. actives 3% (n = 360,000). purified TGR, DTNB reduction, TNB absorbance 405 nm. AID 485364, 2010. Potency, µM (titrated, usually from 114 µM), for inactives: at the highest dose activity change, negative = inhibition, actives largely listed as inhibitors. Schistosoma mansoni thioredoxin glutathione reductase (TGR), Q962Y6; note: % is set by controls: 0 for no effect and ±100 for the full control effect; nearly all actives have a fitted effect of over 60% in size
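TGR 20 nM + NADPH 100 uM (dispensed conc.), cpd preinc 15 min RT; start with NADPH (500 uM addition) then DTNB (15 mM addition). Kinetic TNB absorbance, 405 nm filter. Four-parameter Hill fit across titration.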
Active calls of the source: *; i = inactive; ? = inconclusive; . = not tested or not shown; [ ] = dose if it differs, or a comment. Unless noted, calls come from the whole dose curve; as a rule, active = well fitted curve in the direction sought with a large enough effect; inconclusive = small, poorly fitted or top-dose-only effect, or another doubt; inactive = no such curve, though single readings can be large; an effect the other way counts as inactive or inconclusive. Potency is the fitted concentration of half-maximal effect.

SMILES | NS1 function inh | Pf growth 48h | Pf growth 96h | AMA1 RON2 block | Sm TGR inh
O=C(CSc1ccc(Cl)cc1)Nc1cccc(NC(=O)c2ccco2)c1 | -13.5% | -7.5% | -3.5% | 0.0% | 12.1%
Cc1nn(CC(=O)Nc2ccc3c(c2)OCCO3)c(C)c1[N+](=O)[O-] | . | . | . | 6.3% | .
NC(=O)c1ncn([C@@H]2O[C@H](CNCc3ccc(OCC(=O)Nc4nccs4)cc3)[C@@H](O)[C@H]2O)n1 | . | . | . | 19.8% | .
O=C(Nc1cccc(-c2cccc(Cl)c2)c1)C1CCN(Cc2ccon2)CC1 | -0.5% | 14.5% | 8.28µM* | -2.1% | 1.2%
CN(C)c1ccc(CNC(=O)c2cnc3sc(N4CCCC4)nn3c2=O)cc1 | . | . | . | . | -2.3%
Cc1ccc(CNC(=O)c2cc(C3CC3)nc3c2cnn3C(C)C)cc1 | . | 13.1µM* | ? | 42.3% | -11.7%
Cc1occc1C(=O)O/N=C(\N)c1ccccc1 | -3.1% | -25.6% | 11.7µM* | -3.1% | -3.0%
CCOC(=O)[C@]12CCCC=C1N(Cc1ccc3c(c1)OCO3)C(=O)[C@H](CC(=O)N1CCOCC1)C2 | . | . | . | 11.2% | .
COc1ccc(CCNC(=O)c2ccc3nc(-c4ccco4)c(-c4ccco4)nc3c2)cc1OC | 16.8% | ? | . | -19.7% | 3.16µM*
Cc1ccc(CNC(=O)CSc2ncc3c(n2)-c2cc(Cl)ccc2N(C)S3(=O)=O)cc1 | . | . | . | . | 2.3%
O=C1c2ccccc2C(=O)N1CCCC[C@]12Cc3ccccc3C(O1)c1c(c3ccccc3oc1=O)O2 | 17.2% | ? | ? | . | -21.4%[22.9 µM]
Cc1nc(Nc2nc(CSc3ccc(Cl)cc3)cc(=O)[nH]2)nc2ccccc12 | 13.0% | 0.0% | ? | -1.3% | 8.6%
Cc1cccc(N2CCN(S(=O)(=O)c3ccc(-c4ccc(=O)[nH]n4)o3)CC2)c1C | 4.9% | ? | 12.1% | 17.2% | -2.2%
COc1ccc(C2CC(=O)N(c3ccccc3)C3=C2C(=O)CCC3)cc1 (centres undefined) | 4.0% | -4.5% | 0.3% | 10.4% | -18.8%
Cc1nc2nc(C)c(CCC(=O)N3CCN(c4ccccn4)CC3)c(C)n2n1 | 1.8% | -3.0% | 13.0% | 18.1% | 6.5%
COc1ccc(-c2csc3ncnc(Oc4cccc5ccc(C)nc45)c23)cc1 | 10.2% | ? | ? | -18.0% | -2.5%
O=C(C1=C[C@H](c2ccc(Br)cc2)C[C@H](OCCCCO)O1)N1CCOCC1 | -1.6% | -2.4% | 0.2% | 60.5% | 35.5µM*
O=C(Nc1ccccc1N1CCN(C(=O)c2ccc(Cl)cc2)CC1)c1cc2ccccc2o1 | -38.4% | ? | . | -10.1% | -10.2%
CCCCCNC(=O)c1ccc2c(=O)n(CC3CCCO3)c(=S)[nH]c2c1 (centres undefined) | . | ? | -22.7% | 53.3% | -5.7%
CCN(CC)CCN(Cc1cc2cc3c(cc2[nH]c1=O)OCO3)C(=S)NCC(C)C | 3.2% | ? | 3.7µM* | -2.2% | 1.4%
CC(C)(C)c1ccc(C2SCC(=O)N2c2cccc(C(=O)O)c2)cc1 (centres undefined) | 3.3% | 9.8% | ? | 0.9% | -5.5%
COc1ccc(OC)c(CNS(=O)(=O)c2cn(C)cn2)c1 | -11.7% | 14.3% | 3.9% | 2.0% | -0.6%
Cc1nc(Sc2ccccc2)c(C#N)c(C)c1[N+](=O)[O-] | -60.8% | 7.38µM* | ? | -26.9% | -19.1%
COc1ccc(C[C@@H]2CN3C(=NC[C@@H]3C)N2CCNC(=O)c2ccc(C)c(Br)c2)cc1 | 2.2% | ? | 13.1µM* | 0.3% | -15.4%
Cc1ccc(CN(Cc2cc3cc(C)ccc3[nH]c2=O)C(=O)N2CCOCC2)cc1 | -8.4% | 6.57µM* | ? | 0.4% | -10.1%
SMILES | NS1 function inh | Pf growth 48h | Pf growth 96h | AMA1 RON2 block | Sm TGR inh
CCCCCCSC1=C(C#N)C(c2ccc(C)o2)CC(=O)N1 (centres undefined) | -12.4% | 3.5% | -5.5% | -1.4% | 44.7µM*
COc1cccc(-c2cc(C(=O)Nc3cnn(Cc4ccc(F)cc4)c3)no2)c1 | -4.0% | 4.8% | 2.08µM* | 1.9% | -0.8%
Cc1ccc(CN2CCN(Cc3ccco3)CC2)cc1 | 9.6% | 5.3% | ? | -17.1% | -0.2%
CC(C)(C)C(=O)N(Cc1nc2ccccc2c(=O)[nH]1)Cc1cccs1 | 11.5% | -15.9% | 11.7µM* | 36.2% | -20.2%
Cc1ccc(NC(=O)CN2C=NS(=O)(=O)c3ccccc32)cc1 | . | . | . | . | -1.2%
O=C(COC(=O)c1ccc(S(=O)(=O)N2CCCC2)cc1)NCc1ccco1 | -3.0% | 29.1% | 39.4% | 17.5% | 39.8µM*
COC(=O)c1ccc(NC(=O)c2cccc(NC(=O)c3ccccc3)c2)cc1 | 6.5% | -16.0% | 8.28µM* | -19.2% | -0.5%
CCNC(=S)Nc1cccc(F)c1C | 8.4% | 8.5% | 15.4% | -3.8% | -7.1%
Cn1c(=O)c2c(SCC(N)=O)nc(CC(C)(C)C)nc2n(C)c1=O | -10.8% | -16.6% | 0.0% | 0.0% | 3.0%
CCOC(=O)c1c(C)n(-c2ccc(C)cc2)c2ccc(OCC(O)CNCC3CCCO3)cc12 (centres undefined) | . | ? | 3.29µM* | -29.8% | -7.9%
CCc1cc(=O)[nH]c(SCC(=O)N2CCOCC2)n1 | . | -8.3% | 12.2% | 15.9% | 10.4%
C=C(C=O)CC1CC(O)[C@]2(C)OC3CC4OC5C[C@]6(C)O[C@]7(C)CCC8OC9C[C@]%10(C)OC%11C(C)=CC(=O)OC%11CC%10OC9C[C@@H](C)C8OC7CC6O[C@]5(C)CC5OC5C4OC3CC2O1 (some centres undefined) | -1.5% | . | . | 42.4% | 11.2µM*
O=C(Nc1cccc(Cl)c1N1CCCC1)c1cc2ccccc2o1 | -40.1% | -2.2% | 1.31µM* | 0.7% | 5.1%
CC1=CC(=C(C#N)C#N)C=C(C)N1Cc1ccccc1 | . | ? | 4.65µM* | 4.0% | 7.6%
O=C1NC(=O)C(=Cc2ccccc2OCCOc2ccc([N+](=O)[O-])cc2)C(=O)N1 | . | 12.5% | 49.9% | 0.3% | ?
O=C(COc1ccccc1)N1CCN(S(=O)(=O)c2ccc(Br)cc2)CC1 | -3.6% | -22.5% | 1.5% | -8.7% | -7.8%
Cc1ccccc1OCCN(C#N)c1nc(N(C)C)nc(N(C)C)n1 | -1.2% | 11.7µM* | 26.1% | 7.3% | 83.2%
CCn1c(=O)c(CCC(=O)N2CCN(c3ccccn3)CC2)c(C)c2c(C)nn(-c3cccc(C)c3)c21 | -2.4% | 9.28µM* | ? | 11.6% | -1.4%
N#CC1=C2N=C(N)c3c(sc4c3CCCCC4)N2C2=C(C(=O)CCC2)C1c1ccccc1 (centres undefined) | ? | 2.94µM* | 4.65µM* | 8.8% | -33.0%
Cc1cc2ncn(/N=C/c3cccnc3)c2cc1C | -133.5% | 14.7µM* | ? | -6.4% | 2.9%
O=C1C(Cl)=C(N2CCCC2)C(=O)N1c1ccccc1F | 5.2% | -2.3% | 2.62µM* | 30.0% | -12.8%
O=[N+]([O-])c1ccc(NC(=S)NCCc2ccc(Cl)cc2)cc1 | -46.1% | 2.33µM* | 1.85µM* | 3.0% | ?
Cc1csc2nc(COc3ccc(NC(=O)COc4ccccc4F)cc3)cc(=O)n12 | . | . | . | . | -3.0%
